Bioassay records deposited in PubChem BioAssay by National Center for Advancing Translational Sciences (NCATS).
12-LOX inh = ALOX12 (human) lipoxygenase inhibition. P18054. purified 12hLO, xylenol orange hydroperoxide absorbance. Potency, µM (titrated, usually from 108 µM), inactives show top-dose activity change, negative = inhibition, hits mostly inhibitors. 1.1% of 580,000 active. AID 1671190; also: potency is read from the fitted curve at half-maximal effect; % is scaled to controls: 0 for no effect and ±100 for the full control effect
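Purified human 12hLO (150 nM final) in 25 mM Hepes, 0.01% Triton X-100, pH 7.0 was preincubated 15 min at room temperature with compound. Then 40 uM arachidonic acid was added, 30 min. Hydroperoxide was read by Fe-XO absorbance ratio 573/405 nm.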
A549 viability = kills or reduces viability of A549 cells in Nrf2 counter-screen; Potency, µM (doses to about 46 µM), for the others: at the highest dose activity change, negative = cytotoxicity, most hits filed as inhibitors; 0.16% of 390,000 active; A549 ARE-Fluc cells, CellTiter-Fluor viability, 18-24 h; AID 504648; also: potency is read from the fitted curve at half-maximal effect; % is scaled to controls: 0 for no effect and ±100 for the full control effect
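A549 ARE-Fluc cells in 5% FBS OPTI-MEM, 5000 cells/well, rested 2 h then exposed to compounds in concentration-response for 18-24 h at 37 °C. Viability by CellTiter-Fluor fluorescence (Ex 405/Em 525) after 30 min; luciferase luminescence (BugLite, 15 min, RT) read afterwards.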
ERG-DNA inh = ERG Ets/DNA interaction inhibition; P11308; fluorescence polarization, His-ERG Ets domain / labelled DNA; Potency, µM (top dose mostly 76.9 µM), inactives show top-dose FP activity, negative = inhibition, usual class: inhibitors; 0.028% of 370,000 active; active = well fitted inhibition curve with a large enough effect in the polarisation, with a control signal flat; inconclusive = small, poorly fitted or top-dose-only effect, or effect the other way, or a change in a side signal; inactive = no such curve, though single readings can be large or run the other way; the % refers to the polarisation;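 also: polarization taken with two DNA probes labelled with fluorescein and Texas red; potency is read from the fitted curve at half-maximal effect; % of control where 0% means no effect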
Target sequence (P11308 whole entry, looked up, the tested form may be a part): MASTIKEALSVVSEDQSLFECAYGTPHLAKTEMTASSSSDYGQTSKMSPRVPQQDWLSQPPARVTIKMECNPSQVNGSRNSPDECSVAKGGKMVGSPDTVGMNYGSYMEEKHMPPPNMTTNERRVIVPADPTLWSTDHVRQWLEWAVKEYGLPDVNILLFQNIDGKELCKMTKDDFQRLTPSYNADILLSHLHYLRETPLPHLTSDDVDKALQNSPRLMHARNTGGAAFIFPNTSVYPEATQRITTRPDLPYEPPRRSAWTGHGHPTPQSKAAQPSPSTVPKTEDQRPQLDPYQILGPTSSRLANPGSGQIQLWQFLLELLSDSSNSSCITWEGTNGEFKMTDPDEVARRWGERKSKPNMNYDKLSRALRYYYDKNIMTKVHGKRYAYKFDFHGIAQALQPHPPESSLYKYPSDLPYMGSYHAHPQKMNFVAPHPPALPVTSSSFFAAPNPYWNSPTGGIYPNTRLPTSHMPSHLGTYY
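His-tagged ERG Ets domain (1 uM in the protein solution; 300mM KCl, 50mM Tris-HCl, 1mM EDTA, 1mM DTT, pH 7.5) received compound, then a probe mix of 5 nM fluorescein-DNA and 100nM Texas-615-DNA. Fluorescence polarization was read for both dyes.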
LDHA block = LDHA (human) enzyme inhibition; P00338; purified LDHA, NADH/diaphorase-resazurin fluorescence; active compounds read low; activity change, % (values are at about 110 or 230 µM); 0.15% of 480,000 active; in the data active = activity change below about -30%; inconclusive = mostly about -25% to -30%;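 also: plate controls were DMSO wells for no effect and wells without enzyme for full effect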
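Resorufin fluorescence (ex540/em590), read at 0 and 20 min after diaphorase/resazurin addition, reports the NADH left after a 5 min room-temperature reaction of 2 nM human LDH5 with 0.06 mM NADH and 0.2 mM pyruvate.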
Nrf2 ARE act = Nrf2 pathway activation; AREc32 ARE-luciferase reporter (MCF7-derived line), luminescence, 24 h; Potency, µM (titrated, usually from 46.1 µM), for the others: at the highest dose activation, usual class: activators; 0.31% of 410,000 active; AID 624171; also: potency is read from the fitted curve at half-maximal effect; % of control where 0% means no effect; nearly all actives have a fitted effect of over 65% in size
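Luminescent ARE reporter assay in AREc32_Fluc cells: overnight plating at 37 deg C, 24 hr compound incubation, Steady-Glo added, 30 min RT before reading.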
Nrf2 block = Nrf2 pathway inhibition | A549 ARE-Fluc reporter, luciferase luminescence, 18-24 h | 2.1% of 360,000 active | AID 504444 | Potency, µM (highest dose often 46 µM), for the others: top-dose activity change, negative = inhibition, hits mostly inhibitors; also: potency is read from the fitted curve at half-maximal effect; % is scaled to controls: 0 for no effect and ±100 for the full control effect; nearly all actives have a fitted effect of over 60% in size
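Two sequential reads on A549 ARE_Fluc cells exposed to compound for 18-24 h: a CellTiter-Fluor fluorescence read for viability, then a luciferase luminescence read for Nrf2/ARE activity.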
* hit, by the source's call; [ ] = another dose, or the depositor's remark. The list is not random: actives were taken first. Their share in the collection is about 2.7%. Unless noted, calls follow the shape of the dose curve; as a rule, active = well fitted curve in the direction sought with a large enough effect; inconclusive = small, poorly fitted or top-dose-only effect, or another doubt; inactive = no such curve, though single readings can be large; an effect the other way counts as inactive or inconclusive.

What do the screens show for `Cc1cc(S(=O)(=O)NCC(C)O)c(C)cc1Cl` (stereo not given)?
12-LOX inh: -3%; LDHA block: 1

Results for O=C(NC1(C(=O)O)CCCCC1)C1CCCO1 (stereo not given) ?
12-LOX inh: inconclusive; LDHA block: 11

What do the screens show for `O=C(O)CCn1c(SCc2cccc3ccccc23)nc2ccccc21`?
12-LOX inh: -23%; A549 viability: 6%; ERG-DNA inh: 2%; LDHA block: -4; Nrf2 ARE act: -1%; Nrf2 block: 3%

What do the screens show for `COc1ccc(-c2nc(-n3c(C)c(C(C)=O)c(C(C)=O)c3C)sc2C)cc1`?
12-LOX inh: -15%; ERG-DNA inh: 2%; LDHA block: 0; Nrf2 ARE act: 1%; Nrf2 block: inconclusive

Results for CCOC(=O)C1(C)/C(=N/Nc2cccc(Cl)c2)C(=O)C(=O)N1c1ccccc1 (stereo not given) ?
12-LOX inh: 22µM*; A549 viability: -7%; ERG-DNA inh: 7%; LDHA block: 8; Nrf2 ARE act: 0%; Nrf2 block: 0%

How did COc1ccc(CNC(=O)Cn2c(=O)nc(-c3ccccc3F)c3cc(Cl)ccc32)cc1OC do in these assays?
12-LOX inh: -27%; A549 viability: 16µM*; ERG-DNA inh: -2%; LDHA block: -8; Nrf2 ARE act: 0%

What do the screens show for `C=CCn1cc(C(=O)NCc2ccco2)c(=O)c2cc(S(=O)(=O)N3CCCCCC3)ccc21`?
12-LOX inh: -14%; A549 viability: -19%; ERG-DNA inh: 11%; LDHA block: 0; Nrf2 ARE act: 0%; Nrf2 block: 12µM*

Results for COc1ccc(C2=Nc3ccccc3N(C(=O)c3ccc4c(c3)OCO4)C2C(=O)Nc2c(C)cccc2C)cc1 (stereo not given) ?
12-LOX inh: -60%; LDHA block: -1

How did O=C(O)CCn1cc(C(C(=O)O)N2CCCC2)c2ccc(Br)cc21 (stereo not given) do in these assays?
12-LOX inh: inconclusive; LDHA block: -7

What do the screens show for `COc1ccc(C(=O)NC(NC(=S)Nc2ccc(S(N)(=O)=O)cc2)C(Cl)(Cl)Cl)cc1` (stereo not given)?
12-LOX inh: 14%; A549 viability: -3%; ERG-DNA inh: 2%; LDHA block: -34*; Nrf2 ARE act: 0%; Nrf2 block: 12%

Results for COc1ccc2c(c1)CC/C(=C\c1ccc(Br)cc1)C2=O ?
12-LOX inh: inconclusive; LDHA block: 6

Results for Cc1ccc[n+](Cc2ccc([N+](=O)[O-])cc2)c1 ?
12-LOX inh: -8%; A549 viability: 2%; ERG-DNA inh: 0%; LDHA block: 1; Nrf2 ARE act: 0%; Nrf2 block: inconclusive

What do the screens show for `CCCCN(CC)CCNC(=O)C1CCN(c2nnc(C)c3c(C)n(-c4ccc(C)cc4)nc23)CC1`?
12-LOX inh: -20%; A549 viability: 23µM*; ERG-DNA inh: 6%; LDHA block: -2; Nrf2 ARE act: 4%; Nrf2 block: inconclusive

What do the screens show for `O=C(Cc1ccccc1)Nc1scc(-c2ccccc2)c1C(=O)N1CCOCC1`?
A549 viability: 3%; ERG-DNA inh: -5%; LDHA block: 0; Nrf2 ARE act: 0%; Nrf2 block: 11%

How did CCN(C(=O)c1cccc(S(=O)(=O)N(C)C)c1)C12CC3CC(CC(C3)C1)C2 do in these assays?
12-LOX inh: 264%; A549 viability: -15%; ERG-DNA inh: 1%; LDHA block: -3; Nrf2 ARE act: 0%; Nrf2 block: 21µM*

What do the screens show for `C=CC[C@@H](Cc1ccc(F)cc1)C(=O)OC[C@H]1CCCN1C(=O)[C@H](CC=C)CC(=O)N[C@H](CO)Cc1ccccc1`?
12-LOX inh: 0%; A549 viability: inconclusive; ERG-DNA inh: -4%; LDHA block: 1; Nrf2 ARE act: 2%; Nrf2 block: 23µM*

What do the screens show for `Cc1ccc(CC(=O)Nc2ncc([N+](=O)[O-])s2)cc1`?
12-LOX inh: inconclusive; A549 viability: -16%; ERG-DNA inh: -10%; LDHA block: -2; Nrf2 ARE act: -1%; Nrf2 block: inconclusive

Results for CN(C)C1CCN(c2ccc(-c3nc(CCCc4ccccc4)no3)cn2)CC1 ?
12-LOX inh: 11%

Results for FC(F)(F)c1ccc(Cl)c(N/N=C/c2ccccc2Cl)c1 ?
12-LOX inh: 35µM*; LDHA block: 8

How did Cc1ccc(S(=O)(=O)N2[C@@H](c3ccccc3)C(C(=O)O)=CC[C@H]2c2ccc3c(c2)OCO3)cc1 do in these assays?
12-LOX inh: inconclusive; A549 viability: -10%; ERG-DNA inh: 5%; LDHA block: 1; Nrf2 ARE act: 0%; Nrf2 block: -16%

How did CCCCOc1ncnc2c1[nH]c1ccccc12 do in these assays?
12-LOX inh: 35%; A549 viability: inconclusive; ERG-DNA inh: -4%; LDHA block: -13; Nrf2 ARE act: 7%; Nrf2 block: 8.2µM*

How did CCn1c(CNc2ccc(Cl)cc2)nnc1SCc1ccc(Cl)cc1 do in these assays?
12-LOX inh: -12%; A549 viability: inconclusive; ERG-DNA inh: -3%; LDHA block: 0; Nrf2 ARE act: 0%; Nrf2 block: 23µM*

What do the screens show for `CC(CSc1n[nH]c(=S)s1)c1ccccc1` (stereo not given)?
12-LOX inh: inconclusive; A549 viability: 15%; ERG-DNA inh: -3%; LDHA block: -6; Nrf2 ARE act: 5%; Nrf2 block: -2%

How did O=[N+]([O-])c1cccc(CN2CCCCCC2)c1 do in these assays?
12-LOX inh: 2%; A549 viability: 5%; ERG-DNA inh: 2%; LDHA block: -5; Nrf2 ARE act: 2%[9.22 µM]; Nrf2 block: 9%

Results for CC[C@@]1(C(=O)OC)N[C@H](CN(C)C(=O)COc2ccccc2)[C@@H]2C(=O)N(C)C(=O)[C@@H]21 ?
12-LOX inh: inconclusive; A549 viability: 1%; ERG-DNA inh: -5%; LDHA block: -4; Nrf2 ARE act: -1%; Nrf2 block: 15%

Results for O=C(Cc1cccc(F)c1)N1CCC2(CC1)NC(=O)N(c1cccc(F)c1)N2 ?
12-LOX inh: 6.3µM*

What do the screens show for `CCOC(=O)N1CCN(C(=O)c2ccc(N(C)S(=O)(=O)c3ccc(C)cc3)cc2)CC1`?
12-LOX inh: 0%; A549 viability: -11%; ERG-DNA inh: -1%; LDHA block: -7; Nrf2 ARE act: 0%; Nrf2 block: 23µM*

How did CCN(CC)c1ccc(NC2=C(Cl)C(=O)c3ccccc3C2=O)cc1 do in these assays?
A549 viability: 21µM*; ERG-DNA inh: -6%; LDHA block: 22; Nrf2 ARE act: inconclusive; Nrf2 block: inconclusive

What do the screens show for `COc1cccc(/C=C/c2ccc3cccc(O)c3n2)c1`?
12-LOX inh: -9%; A549 viability: 4%; ERG-DNA inh: 6%; LDHA block: 20; Nrf2 ARE act: inconclusive; Nrf2 block: inconclusive

What do the screens show for `S=C(NCCCc1ccccc1)Nc1ccccc1Cl`?
12-LOX inh: inconclusive; A549 viability: 10%; ERG-DNA inh: -4%; LDHA block: -2; Nrf2 ARE act: 0%; Nrf2 block: -10%

How did S=C(NCc1ccc(Cl)cc1)Nc1ccncc1 do in these assays?
12-LOX inh: inconclusive; A549 viability: -5%; ERG-DNA inh: -18%; LDHA block: -3; Nrf2 ARE act: 0%; Nrf2 block: 13µM*
